Experimental data from the supplement of paper PMC4371806.
Whole data set: some 1,600 compounds, median “plate-normalized OD600 growth (mean of duplicates)” near 0.31, cut for the lowest 2% near 0.23. What follows is part of a selection rich in the lowest values, with near analogues and random picks from the rest.

Test system: Escherichia coli BW25113
Assay: plate-normalized OD600 growth (mean of duplicates) (OD600 (normalized)); higher = more growth (less inhibition)
Conditions: 10 µM
Method: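 E. coli BW25113 in LB (100 µl, 96-well, no shaking) was exposed to 10 µM of each compound (here the ChemBridge subset of a ~30,000-member library) and grown at 37°C for 24 h or 15°C for 48 h, in duplicate. Growth was read as OD600 and the duplicate ODs were normalized across screening plates to correct plate-to-plate variation.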

SMILES	plate-normalized OD600 growth (temperature: 15°C, 48 h)	plate-normalized OD600 growth (temperature: 37°C, 24 h)
Fc1ccccc1OCCCCN1CCCCC1	0.214	0.61
O=C1c2ccccc2C(=O)C1c1nc2ccccc2[nH]1	0.269	0.667
O=C(NCC1CCCO1)c1ccc2c(c1)OCO2 (stereo not drawn)	0.243	0.615
CCOC(=O)N1CCN(Cc2cc(C)ccc2C)CC1	0.266	0.646
COc1cccc(-c2nc(Cc3ccc(Cl)cc3)no2)c1	0.253	0.601
CC1(C)CC(=O)C2=C(C1)Nc1ccccc1NC2c1ccc([N+](=O)[O-])s1 (stereo not drawn)	0.231	0.604
CCOc1ccc(C(=O)c2ccc([N+](=O)[O-])cc2Cl)cc1	0.265	0.637
O=C1CCCc2occ(-c3ccc([N+](=O)[O-])cc3)c21	0.253	0.634
NC(=O)CCC(=O)NC12CC3CC(CC(C3)C1)C2	0.227	0.599
CCN(Cc1ccccc1)C(=O)Cc1ccccc1	0.262	0.642
CCOc1ccc(C(=O)Nc2ccc(S(=O)(=O)Nc3nccs3)cc2)cc1	0.241	0.613
O=C(c1sc2ccccc2c1Cl)N1CCN(CCN2C(=O)C3C4C=CC(C4)C3C2=O)CC1 (stereo not drawn)	0.243	0.611
CC1CCCC(C)N1C(=O)Cc1ccccc1 (stereo not drawn)	0.233	0.611
O=C(Nc1ccccc1NC(=O)c1ccccc1F)c1ccccc1F	0.263	0.627
Cc1nc(-c2ccccc2)cc(N2CCCC2)n1	0.253	0.616
Cc1ccccc1OCCCCN1CCCCC1	0.265	0.623
Cn1cc(/C=C/c2nc3ccccc3c(=O)[nH]2)c2ccccc21	0.248	0.604
C=CCOc1ccccc1CN1CCCN(C)CC1	0.217	0.595
COc1ccccc1NS(=O)(=O)c1ccc(C(C)(C)C)cc1	0.254	0.618
CC1(C)CC(=O)c2c(CC3CC(=O)NC(=O)C3)noc2C1	0.222	0.614
Cc1cccc(NC(=O)COc2ccc(C)c(C)c2)c1	0.237	0.601
CN1CCN(C(=O)CC(c2ccccc2)c2ccccc2)CC1	0.253	0.62

SMILES	plate-normalized OD600 growth (temperature: 15°C, 48 h)	plate-normalized OD600 growth (temperature: 37°C, 24 h)
CC1=C(C#N)C(c2cccnc2)C2=C(CC(c3ccc(Cl)cc3)CC2=O)N1 (stereo not drawn)	0.225	0.623
NNC(=O)c1cc(-c2ccc([N+](=O)[O-])cc2)nc2ccccc12	0.251	0.647
Cc1ccc(C(C)NC(=O)c2ccccc2)c(C)c1 (stereo not drawn)	0.267	0.619
c1ccc2c(c1)CCN(Cc1ccncc1)C2	0.236	0.651
O=C(COc1ccc(Cl)cc1Cl)Nc1ccc(C(=O)O)cc1	0.261	0.618
CCCC(=O)NC(c1ccccc1)c1ccccc1	0.265	0.637
CN(Cc1ccccc1)C1CC(=O)N(c2ccc(C(=O)O)cc2)C1=O (stereo not drawn)	0.246	0.621
Nc1nc2sc3c(c2cc1C(=O)N1CCOCC1)CCCC3	0.253	0.625
COc1cc(C(=O)n2c(C)nc3ccccc32)cc(OC)c1OC	0.246	0.616
COc1cccc(NC(=O)c2cccc(I)c2)c1	0.244	0.596
O=Cc1ccc(-c2ccc(Cl)c(C(=O)O)c2)o1	0.268	0.622
CCC1CCC(NCc2cccc(OC)c2OC)CC1 (stereo not drawn)	0.253	0.603
CC(C)NCC(=O)NC12CC3CC(CC(C3)C1)C2	0.266	0.656
CC(=O)Nc1ccc2oc(-c3cccc(I)c3)nc2c1	0.235	0.614
CN(CCCc1ccccc1)CCc1ccccn1	0.26	0.659
CCCCOc1ccc(C2(C)CC(=O)NC2=O)cc1 (stereo not drawn)	0.258	0.634
COc1ccc(N2C(=O)CC(N3CCN(c4ccc(F)cc4)CC3)C2=O)cc1 (stereo not drawn)	0.24	0.59
CN1CCCN(Cc2cccc([N+](=O)[O-])c2)CC1	0.22	0.627
O=[N+]([O-])c1ccc(-c2nnc(-c3ccccc3Cl)o2)cc1	0.244	0.601
O=[N+]([O-])c1ccc(CNC2CCCC2)cc1	0.254	0.621
C=CCSc1nc(N)c(C#N)c(CC)c1C#N	0.239	0.605
CC1(C)CC(=O)C2=C(C1)Nc1ccccc1NC2c1ccccc1F (stereo not drawn)	0.25	0.618

SMILES	plate-normalized OD600 growth (temperature: 15°C, 48 h)	plate-normalized OD600 growth (temperature: 37°C, 24 h)
NC1CCCc2c1[nH]c1ccc([N+](=O)[O-])cc21 (stereo not drawn)	0.173	0.552
O=C(O)CSc1nccn1Cc1ccccc1	0.244	0.625
COc1ccc(S(=O)(=O)N2CCCC2)cc1	0.219	0.612
O=C(CC1Nc2ccccc2NC1=O)Nc1ccccc1 (stereo not drawn)	0.24	0.597
Clc1ccccc1N1CCN(Cc2ccc(Br)o2)CC1	0.245	0.606
c1ccc(OCCCCN2CCCCC2)cc1	0.241	0.621
COc1ccc(N(C(=O)c2ccc(F)cc2)C2=CC3CCC(C2)N3C)cc1 (stereo not drawn)	0.247	0.619
CC(Nc1cc(=O)n(C)c(=O)[nH]1)c1ccccc1 (stereo not drawn)	0.254	0.611
Cc1ccc(C2C(C#N)=C(N)Oc3n[nH]c(C)c32)s1 (stereo not drawn)	0.246	0.658
CCOc1ccccc1N1CCN(C(=O)c2ccccc2C)CC1	0.287	0.646
COc1ccc(CN2CCCN(C)CC2)cc1Br	0.229	0.632
O=[N+]([O-])c1ccccc1/C=C/CN1CCCCC1CO (stereo not drawn)	0.264	0.63
COc1ccc(-c2c(C)[nH]n3c(=O)cc(-c4ccc([N+](=O)[O-])cc4)nc23)cc1	0.24	0.608
O=C(Nc1ccccc1F)c1ccc([N+](=O)[O-])o1	0.201	0.592
COc1cc(C)c(N)cc1C(C)C	0.226	0.6
Cc1ccccc1C(=O)Nc1ccc(Br)cc1	0.282	0.631
Cc1cc(C)n(-c2nc(-c3ccc(F)cc3)cs2)n1	0.254	0.625
C=C(C)CN(CC)C1CCN(C(C)=O)CC1	0.226	0.627
COc1cc2c(cc1OC)C(c1cc(OC)c(OC)c(OC)c1)N(C)CC2 (stereo not drawn)	0.244	0.624
CC(=O)c1sc(Nc2ccc(Oc3ccccc3)cc2)nc1C	0.223	0.607
c1cc2cn[nH]c2cc1NC1CCCCCC1	0.233	0.604
Cc1c(C(=O)NC2CCCC2)cccc1[N+](=O)[O-]	0.252	0.636

SMILES	plate-normalized OD600 growth (temperature: 15°C, 48 h)	plate-normalized OD600 growth (temperature: 37°C, 24 h)
CCOc1ccc(Br)cc1/C=C(\C#N)c1nc2ccccc2[nH]1	0.255	0.657
CCN(CC)CCCOc1ccc([N+](=O)[O-])cc1	0.246	0.624
Brc1ccc(CN2CCN(c3ccccn3)CC2)cc1	0.267	0.614
O=C(NC1CCCCCC1)c1ccc([N+](=O)[O-])cc1	0.212	0.629
Nc1ccc(Br)cc1-c1nc2ccccc2[nH]c1=O	0.254	0.608
COc1ccc(S(=O)(=O)N2CCCC(C)C2)cc1 (stereo not drawn)	0.266	0.639
CN(C)c1nc(N)nc(-c2ccco2)n1	0.226	0.632
Cc1ccccc1C(=O)N1CCCCC1CO (stereo not drawn)	0.294	0.624
N#CC1=C(N)NC(SCC(=O)Nc2ccc(Br)cc2)=C(C#N)C12CCCCC2	0.252	0.586
Cc1ccc(-c2nc3ccccc3[nH]2)cc1N	0.222	0.616
COc1cc2c(cc1NC(=O)C(Cl)Cl)oc1ccccc12	0.232	0.619
CC(=O)Nc1ccc(S(=O)(=O)N2CCN(C)CC2)cc1	0.258	0.646
COc1ccc(OC)c(Nc2nc(C)c(C(C)=O)s2)c1	0.272	0.646
CCOC(=O)N1CCN(Cc2ccccc2Cl)CC1	0.244	0.621
O=C(Nc1cccc([N+](=O)[O-])c1)c1cc(S(=O)(=O)Nc2ccccc2)ccc1Cl	0.256	0.621
CCSc1sc(CC)cc1C(N)=O	0.239	0.621
CC(C)(C)c1ccccc1OCCCCSC#N	0.209	0.619
O=C(NC1C[C@@H]1c1ccccc1)[C@@H]1CC1c1ccccc1 (stereo partly drawn)	0.272	0.63
CC(=O)c1ccc(OCCOc2ccc(C(C)=O)cc2)cc1	0.248	0.607
Cc1n[nH]c(=O)c2cc3c(C)n[nH]c(=O)c3cc12	0.259	0.622
N#CSCCCCOc1ccccc1Cl	0.251	0.605
CCN(C(=O)Cc1ccccc1)C1CCCCC1	0.221	0.606

SMILES	plate-normalized OD600 growth (temperature: 15°C, 48 h)	plate-normalized OD600 growth (temperature: 37°C, 24 h)
COC(=O)Nc1ccc(S(=O)(=O)N2CCCCC2)cc1	0.238	0.599
CCOC(=O)N1CCN(Cc2ccc(N(C)C)cc2)CC1	0.219	0.58
CC(=O)N1CCC(NC2CCCCCC2)CC1	0.269	0.62
CCCCOc1ccc(CN2CCN(CCOCCO)CC2)cc1	0.216	0.626
CCCN1CCC(NCCc2ccccc2OC)CC1	0.252	0.619
Cc1[nH]n(-c2ccccc2)c(=O)c1C=O	0.224	0.605
C/C=C(\C)CN1CCN(CCOCCO)CC1	0.269	0.664
COc1cccc(N2CCN(C3C4CC5CC(C4)CC3C5)CC2)c1 (stereo not drawn)	0.291	0.627
Fc1ccc(CN2CCN(c3ccccn3)CC2)c(F)c1	0.244	0.601
COc1ccc(NC(=O)Nc2ccc(F)c(Cl)c2)cc1	0.283	0.58
Nc1ccc(Cl)cc1SCC(=O)O	0.242	0.599
CCN1CCN(C/C=C/c2ccccc2)CC1	0.28	0.634
CN1CCCN(Cc2ccc([N+](=O)[O-])o2)CC1	0.258	0.607
Cc1nc(C)c(-c2cc(C)c3c(C)nc(C)nc3n2)c(N)n1	0.252	0.617
O=C(c1ccco1)N1CCN(c2ccc([N+](=O)[O-])cc2)CC1	0.244	0.617
[O-][n+]1onc2c(-c3ccccc3)nnc(-c3ccccc3)c21	0.254	0.616
CC1(C)CC(=O)C2=C(C1)Nc1ccccc1NC2c1ccc(Br)cc1 (stereo not drawn)	0.275	0.627
CCOc1ccc(Nc2nc(-c3ccc(CC(C)C)cc3)cs2)cc1	0.223	0.624
CCOc1ccc(NC(=O)CC2Nc3ccccc3NC2=O)cc1 (stereo not drawn)	0.273	0.648
O=C(c1cccnc1)N1CCN(C(=O)c2ccco2)CC1	0.24	0.631
Cc1ccc2nc(/C(C#N)=C\c3ccco3)[nH]c2c1	0.242	0.599
